Screen size: about 190,000 compounds; about 810 (0.43%) were called active. For the sample, actives were picked, then their nearest neighbours and some compounds at random. A number with no mark means an inactive call. Cut-off read from the data, not from the text of the source: active = inhibition above about 50%; inactive = the rest.
molecular target: Mannose-6-phosphate isomerase (Homo sapiens) (UniProt P34949); test: inhibitors of human PMI, primary screen, biochemical, fluorescence intensity, coupled assay (AID 1209); conditions: purified PMI enzyme, at 20 µM, hits give high values;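 note: plate controls were DMSO vehicle for no effect and wells lacking substrate for full effect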
Sequence (P34949 whole entry, looked up): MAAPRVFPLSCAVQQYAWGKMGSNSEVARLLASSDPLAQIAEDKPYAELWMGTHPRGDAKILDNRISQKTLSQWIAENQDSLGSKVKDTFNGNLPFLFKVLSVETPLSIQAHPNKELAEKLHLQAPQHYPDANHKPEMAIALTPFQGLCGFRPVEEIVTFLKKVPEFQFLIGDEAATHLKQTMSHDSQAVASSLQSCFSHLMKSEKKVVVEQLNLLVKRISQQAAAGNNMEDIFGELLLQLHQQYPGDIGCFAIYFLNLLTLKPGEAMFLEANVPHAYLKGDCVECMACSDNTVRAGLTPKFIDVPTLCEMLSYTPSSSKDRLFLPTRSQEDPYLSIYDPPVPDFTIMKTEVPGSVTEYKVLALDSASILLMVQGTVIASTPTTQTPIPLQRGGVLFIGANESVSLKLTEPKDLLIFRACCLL

Point of comparison: `CN(C(=O)c1ccccn1)C1(C(=O)NC2CCCCC2)CCCCC1`, inhibition -7.7%. Against it:
- CCn1c(CNC(=O)Cc2ccc(OC)cc2)nnc1SCCOc1ccccc1 — lower, -11.5%
- CC(C)Nc1nc(NC(C)C)nc(N(C)C#N)n1 — higher, 3.3%
- O=C(NN1CCN(Cc2ccccc2Cl)CC1)c1ccc(Br)cc1 — lower, -9.1%
- O=S1(=O)CCN2C(c3cccc4ccccc34)=CSC2=N1 — higher, 2.1%
- Nc1nnc(SCCOc2ccccc2)s1 — higher, 1.7%
- Clc1ccc(OCc2nnc(-c3ccccc3Br)o2)c(Cl)c1 — higher, -0.9%
- Cc1ccc(NC(=O)/C(=C/c2cccc([N+](=O)[O-])c2)NC(=O)C2CCCCC2)cc1 — higher, 14%
- CC(=O)/C(CN1CCCCC1)=N\O — higher, -6.1%
- C/C(=N\O)C(=O)NCCN1CCCCC1 — higher, 1.5%
- CCc1c(C)nc2ncnn2c1NC1CCCc2ccccc21 (centres undefined) — higher, 15%
- CC(C)c1ccc(NC(=O)C2CC(=O)N=C(N)S2)cc1 (centres undefined) — higher, 7.7%
- Cc1ccc(C2=NN(C(=S)Nc3ccccc3)C(c3ccco3)C2)cc1 (centres undefined) — higher, 8.2%
- COc1ccc(C2CC(c3ccccc3)=NN2C(=S)Nc2ccccc2)cc1 (centres undefined) — higher, 9.4%
- O=C(O)CCN=Cc1c(O)c2ccccc2oc1=O — higher, 7.6%
- O=C(O)CCCN=Cc1c(O)c2ccccc2oc1=O — higher, 3.2%
- CCOC(=O)c1c(C)oc2c1c(C(c1cccnc1)N1CCCCC1)c(O)c1ccccc12 (centres undefined) — higher, 28.2%
- CCOC(=O)c1c(C)oc2c1c(C(c1cccnc1)N1CCN(C)CC1)c(O)c1ccccc12 (centres undefined) — higher, 35.1%
- Cc1cc(C)cc(-n2c(O)c(C=NC3CCS(=O)(=O)C3)c3ccccc3c2=O)c1 (centres undefined) — higher, 14.1%
- CCOC(=O)c1c(C)oc2c1c(CN1CCN(C(=O)OCC)CC1)c(O)c1ccccc12 — higher, 25.1%
- Cc1ccc(-n2c(O)c(C=NC3CCS(=O)(=O)C3)c3ccccc3c2=O)cc1 (centres undefined) — higher, 5.7%
- CCOC(=O)c1c(C)oc2c1c(C(c1ccccc1)N1CCOCC1)c(O)c1ccccc12 (centres undefined) — higher, 37%
- CCC1CCCCN1C(=O)COc1cccc2c1CCN(C)C2=O (centres undefined) — higher, -3.6%
- O=C(C[n+]1cccc(CO)c1)Nc1nc2ccccc2s1 — higher, -3.4%
- O=c1c2sc(-c3ccccc3)cc2nc2n1CCC2 — higher, -4.9%
- Clc1ccc(N/N=C/c2ccncc2)cc1Cl — higher, 5.3%
- O=C(COC(=O)[C@@H]1CCCN1S(=O)(=O)c1ccccc1F)Nc1ccc(OC(F)F)cc1 — higher, 9.6%
- Cn1c(SCC(=O)NCC2CCCO2)nnc1-c1ccc(S(=O)(=O)N2CCCC2)cc1 (centres undefined) — higher, -1.5%
- CCNC(=O)NC(=O)C(C)SCc1ccccc1C (centres undefined) — lower, -8.4%
- CCOC(=O)c1c(C)oc2c1c(C(c1ccncc1)N1CCOCC1)c(O)c1ccccc12 (centres undefined) — higher, 21%
- CCOC(=O)c1c(C)oc2c1cc(O)c1ccccc12 — higher, 13.4%
- Oc1[nH]c2ccccc2c1C=NCC1CCCO1 (centres undefined) — higher, -2.9%
- O=c1oc2ccccc2c(O)c1C=NCc1ccccn1 — higher, 5.9%
- CCOC(=O)c1c(NCC2CCCO2)c2ccccc2[nH]c1=O (centres undefined) — lower, -8.8%
- CCOC(=O)c1c(C)oc2c1c(C(c1cccnc1)N1CCOCC1)c(O)c1ccccc12 (centres undefined) — higher, 22.6%
- Cn1c(NC(=O)Cc2cccc3ccccc23)cc(=O)n(C)c1=O — higher, 7.2%
- NNC(=O)c1sc2cc(C(F)(F)F)cnc2c1-c1cccnc1 — higher, 3.5%
- O=S1(=O)N=C(Nc2nncs2)c2ccccc21 — higher, 23.3%
- O=C1CNC(=O)N1CC(O)Cn1c2ccccc2c2ccccc21 (centres undefined) — higher, 5.5%
- O=C(/C=C/c1ccc(S(=O)(=O)NCc2ccco2)cc1)NCc1cccc(Cl)c1 — higher, 0.4%
- CCCn1c(NCc2ccccc2NS(=O)(=O)c2ccc(C)cc2)nc2ccccc21 — higher, 27.9%
- CCCn1c(CNC(=O)c2ccccc2)nc2ccccc21 — higher, 0.8%
- O=C(N/N=C/c1coc2ccccc2c1=O)c1ccccc1Br — higher, -7.2%
- Cn1c(C(C#N)C(=O)Cc2cccc3ccccc23)nc2ccccc21 (centres undefined) — higher, -7.2%
- C=CCNC(=S)Nc1ccc(Cl)c(S(=O)(=O)N2CCOCC2)c1 — higher, -6.8%
- CCC(=O)OCCNc1cc(Sc2nccn2C)c2nonc2c1[N+](=O)[O-] — higher, 20.4%
- CCCSc1cc(NCCOC(C)=O)c([N+](=O)[O-])c2nonc12 — higher, 27.6%
- COC(=O)CCSc1cc(NCCOC(C)=O)c([N+](=O)[O-])c2nonc12 — higher, 4.9%
- CCCSc1cc(NCCOC(=O)CCC)c([N+](=O)[O-])c2nonc12 — higher, 41.9%
- O=C(O)/C=C/C(=O)Nc1ccc(SC(F)(F)F)cc1 — lower, -22.4%
- CC1(C)Cc2nc3sc4c(=O)n(Cc5ccccc5)cnc4c3cc2CS1 — lower, -8.6%
- Cc1cc(NC(=O)CSc2ncnc3ccccc23)no1 — higher, 15.8%
- O=C(O)CCn1cc(/C=C2\SC(=S)NC2=O)c(-c2ccccc2)n1 — higher, -4.7%
- O=Cc1cn(CCC(=O)O)nc1-c1cccc(Br)c1 — higher, -4.6%
- CN(C)Cc1c(O)ccc2c3c(c(=O)oc12)CCCCC3 — higher, -0.4%
- O=c1oc2c(CN3CCOCC3)c(O)ccc2c2ccccc12 — higher, 7.2%
- CCC1(c2ccccc2)NC(=O)N(Cc2ccc(C(=O)OC)cc2)C1=O (centres undefined) — higher, 4.1%
- CCOC(=O)c1[nH]c2ccc(OC)cc2c1NC(=O)/C=C/c1ccc2c(c1)OCO2 — higher, -2.7%
- CC1=NN(c2ccccc2)C(=O)/C1=C/C=C/c1ccccc1 — higher, 3.1%
- CC1=NN(c2ccccc2)C(=O)/C1=C/C=C/c1ccc(N(C)C)cc1 — higher, 14.6%
- CCOc1ncccc1C(=O)Nc1nc(SC)ns1 — higher, -7%
- O=C1C2C3C=CC(CNS(=O)(=O)c4ccccc4[N+](=O)[O-])(O3)C2C(=O)N1c1ccccc1 (centres undefined) — lower, -34.8%
- COc1ccccc1C(OC(=O)c1cccs1)C(=O)NCc1ccco1 (centres undefined) — higher, -1.9%
- O=C(O)[C@@H]1CSC2(CCSC2)N1 (some centres undefined) — higher, -0.6%
- CCOc1cc(/C=C2\C(=O)N(Cc3ccco3)C(C)=C2C(=O)OC)ccc1O — higher, 27.7%
- COC(=O)C1=C(C)N(Cc2ccco2)C(=O)/C1=C\c1ccc([N+](=O)[O-])cc1 — lower, -16.2%
- O=C(c1ccc(F)cc1)c1c[nH]c(C(=O)NCCCN2CCOCC2)c1 — higher, 4.5%
- CC1CCc2c(sc(NC(=O)Cn3nc(C(F)(F)F)c4c3CCCCC4)c2C#N)C1 (centres undefined) — higher, -0.9%
- CCc1c(C)sc(NC(=O)Cn2nc(C(F)(F)F)c3c2CCCC3)c1C#N — higher, 15.3%
- CCOc1ccc(Br)cc1S(=O)(=O)Nc1ccc(N2CCOCC2)cc1 — higher, 12%
- CC1CCc2c(nc3ncnn3c2N2CCN(c3ccccc3)CC2)C1 (centres undefined) — lower, -7.9%
- COc1cccc(N2CCN(c3c4c(nc5ncnn35)CCC4)CC2)c1 — higher, -1.8%
- N#CC1=C(N)Oc2n[nH]c(-c3cccs3)c2C1C1C=CCCC1 (centres undefined) — higher, 2.1%
- O=C(O)CSc1ncccn1 — lower, -18.2%
- O=C(CSc1nc2ccccc2s1)CSc1nc2ccccc2s1 — higher, 7.7%
- O=C(Nc1cc(N2CCOCC2)ncn1)NC1(C(F)(F)F)Oc2ccccc2O1 — higher, 35.5%
- O=C(Nc1cc(N2CCOCC2)ncn1)c1ccc(F)cc1 — higher, 5.3%
- COCCNC(=O)NC1(C(F)(F)F)Oc2ccc(Cl)cc2O1 (centres undefined) — higher, 22.5%
- COCC(C)NC(=O)NC1(C(F)(F)F)Oc2ccc(Cl)cc2O1 (centres undefined) — higher, 22.8%
- O=C(NCCN1CCOCC1)NC1(C(F)(F)F)Oc2ccccc2O1 — higher, 8.2%
- O=C(NCc1cccnc1)NC1(C(F)(F)F)Oc2ccc(Cl)cc2O1 (centres undefined) — higher, 22.4%

`C/C(=N\O)C(=O)C(CN1CCCCC1)CN1CCCCC1` was tested, and the inhibition was 52.4% (active).
With `Cc1ccc(C2CC(c3ccccc3)=NN2C(=S)Nc2ccccc2)o1` (centres undefined) the inhibition was 53% (active).
With `CCOC(=O)c1c(C)oc2c1c(C=NCCC(=O)O)c(O)c1ccccc12` the inhibition was 77.4% (active).
With `CCOC(=O)c1c(C)oc2c1c1c(c3ccccc32)OCN(Cc2cccnc2)C1` the inhibition was 71.9% (active).
`CCOC(=O)c1c(C)oc2c1c(C=NC1CCS(=O)(=O)C1)c(O)c1ccccc12` (centres undefined) was tested, and the inhibition was 76.1% (active).
For `CCOC(=O)c1c(C)oc2c1c(CN1CCN(CCO)CC1)c(O)c1ccccc12`, the inhibition was 57.7% (active).
With `CCOC(=O)c1c(C)oc2c1c(C=NCC1CCCO1)c(O)c1ccccc12` (centres undefined) the inhibition was 63.6% (active).
For `CCOC(=O)c1c(C)oc2c1c(C=NCc1ccccn1)c(O)c1ccccc12`, the inhibition was 62.5% (active).
In the case of `CCCn1c(CNS(=O)(=O)c2ccc(C)cc2)nc2ccccc21`, the inhibition is reported as 83.3% (active).
For `CCC(=O)OCCNc1cc(SCCC(=O)OC)c2nonc2c1[N+](=O)[O-]`, the inhibition was 79.5% (active).
For `CCCC(=O)OCCNc1cc(SCCC(=O)OC)c2nonc2c1[N+](=O)[O-]`, the inhibition was 81.2% (active).
In the case of `CC1=NN(c2ccccc2)C(=O)/C1=C/C=C/C=C/N(C)C`, the inhibition is reported as 50.1% (active).
With `COC(=O)C1=C(C)N(Cc2ccco2)C(=O)/C1=C\c1ccc(N(C)C)cc1` the inhibition was 63.9% (active).
In the case of `N#Cc1c(NC(=O)Cn2nc(C(F)(F)F)c3c2CCCC3)sc2c1CCC2`, the inhibition is reported as 56.8% (active).
In the case of `c1ccc(N2CCN(c3c4c(nc5ncnn35)CCC4)CC2)cc1`, the inhibition is reported as 68.8% (active).
With `O=C(Nc1cc(N2CCOCC2)ncn1)NC1(C(F)(F)F)Oc2ccc(Cl)cc2O1` (centres undefined) the inhibition was 74.1% (active).
`Cc1cc(NC(=O)NC2(C(F)(F)F)Oc3ccc(Cl)cc3O2)no1` (centres undefined) was tested, and the inhibition was 52% (active).
`O=C(NCCN1CCOCC1)NC1(C(F)(F)F)Oc2ccc(Cl)cc2O1` (centres undefined) was tested, and the inhibition was 60.2% (active).
